Of roughly 8,800 targets only a part is listed; those with a hit were picked by preference. About 0.5% of all pairs of compound and target were hits.
What was measured:
Assay in all cases: log2 fold change, soluble protein after heating vs DMSO (PISA); higher = thermal stabilisation; K562 lysate, 10 uM; active = over 0.2 and 3.5 SD of the protein, either way, in both replicates (recomputed)
[1] = compound: NCC(=O)Nc1ccc(-n2nc(C(F)(F)F)cc2-c2ccc3c(ccc4ccccc43)c2)cc1
Method in brief: (§1)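 Following dounce homogenisation of K562 pellets in PBS pH 7.4 with 1 mM MgCl2, crude extract at 1 mg/mL protein was incubated for 30 min with 10 μM compound. Aliquots were then heated for 3 min over 48°C-58°C and pooled, NP-40 was added to 0.5% at 4°C, and soluble protein was recovered as the supernatant at 21,000xg for 90 min. Channel-sum-equalised TMTpro 16plex LC-MS/MS quantified this protein. Each value, from duplicates, is a log-two fold change in thermal stability relative to solvent controls.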

vorinostat = compound: O=C(CCCCCCC(=O)Nc1ccccc1)NO [vorinostat]
Method in brief: as §1

silmitasertib = compound: O=C(O)c1ccc2c(c1)nc(Nc1cccc(Cl)c1)c1ccncc12 [silmitasertib]
Method in brief: as §1

[2] = compound: O=C1NC(=O)C(c2cnc3ccccn23)=C1c1cn2c3c(cc(F)cc13)CN(C(=O)N1CCCCC1)CC2
Method in brief: as §1

entospletinib = compound: c1cn2cc(-c3ccc4cn[nH]c4c3)nc(Nc3ccc(N4CCOCC4)cc3)c2n1 [entospletinib]
Method in brief: as §1

Measured: log2 fold change

UNC45A (UniProt Q9H3U1)
active: vorinostat -0.588
inactive: [1] -0.005 | silmitasertib 0.011 | [2] 0.008 | entospletinib 0.01

VPS39 (UniProt Q96JC1)
inactive: [1] 0.009 | vorinostat -0.194 | silmitasertib 0.01 | [2] -0.005 | entospletinib 0.013

ZC3H11A (UniProt O75152)
inactive: [1] 0.123 | silmitasertib -0.026 | [2] 0.062 | entospletinib -0.009
active: vorinostat -0.375

URGCP (UniProt Q8TCY9)
inactive: [1] 0

XPO6 (UniProt Q96QU8)
active: vorinostat -0.401
inactive: [1] -0.034 | silmitasertib 0.049 | [2] -0.031 | entospletinib -0.027

WDR20 isoform 7 (UniProt Q8TBZ3)
Sequence of UniProt Q8TBZ3 (Q8TBZ3 whole entry, looked up): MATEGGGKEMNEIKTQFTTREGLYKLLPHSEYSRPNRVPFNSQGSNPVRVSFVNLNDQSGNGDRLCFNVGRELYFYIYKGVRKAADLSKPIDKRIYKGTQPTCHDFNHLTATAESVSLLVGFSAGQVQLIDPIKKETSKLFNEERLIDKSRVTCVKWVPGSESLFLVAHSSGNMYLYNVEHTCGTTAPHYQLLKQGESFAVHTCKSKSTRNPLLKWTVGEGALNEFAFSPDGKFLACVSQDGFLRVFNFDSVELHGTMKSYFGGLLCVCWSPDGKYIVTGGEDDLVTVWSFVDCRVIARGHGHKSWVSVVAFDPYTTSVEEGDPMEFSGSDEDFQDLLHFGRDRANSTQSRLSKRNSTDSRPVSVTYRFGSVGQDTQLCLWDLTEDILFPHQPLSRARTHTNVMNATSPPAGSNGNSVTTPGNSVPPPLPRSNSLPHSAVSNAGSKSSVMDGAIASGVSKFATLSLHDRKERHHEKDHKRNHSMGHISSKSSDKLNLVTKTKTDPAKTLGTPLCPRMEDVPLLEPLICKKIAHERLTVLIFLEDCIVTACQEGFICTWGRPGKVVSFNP
inactive: [1] 0.01 | vorinostat 0.009 | silmitasertib 0.087 | [2] -0.013 | entospletinib 0.018

VPS16 (UniProt Q9H269)
active: vorinostat -0.543
inactive: [1] -0.047 | silmitasertib 0.076 | [2] -0.01 | entospletinib 0.03

WDR91 (UniProt A4D1P6)
active: vorinostat -0.227
inactive: [1] -0.045 | silmitasertib 0.042 | [2] -0.004 | entospletinib -0.029

WAC (UniProt Q9BTA9)
active: vorinostat -0.309
inactive: [1] 0.011 | silmitasertib -0.031 | [2] -0.014 | entospletinib -0.046

ZNF845 (UniProt Q96IR2)
active: silmitasertib 0.364
inactive: [1] -0.074 | vorinostat -0.297 | [2] -0.113

ZNF598 isoform 3 (UniProt Q86UK7)
inactive: [1] 0.01 | silmitasertib 0 | [2] 0.024 | entospletinib -0.017
active: vorinostat -0.338

USP22 (UniProt Q9UPT9)
Sequence of UniProt Q9UPT9 (Q9UPT9 whole entry, looked up): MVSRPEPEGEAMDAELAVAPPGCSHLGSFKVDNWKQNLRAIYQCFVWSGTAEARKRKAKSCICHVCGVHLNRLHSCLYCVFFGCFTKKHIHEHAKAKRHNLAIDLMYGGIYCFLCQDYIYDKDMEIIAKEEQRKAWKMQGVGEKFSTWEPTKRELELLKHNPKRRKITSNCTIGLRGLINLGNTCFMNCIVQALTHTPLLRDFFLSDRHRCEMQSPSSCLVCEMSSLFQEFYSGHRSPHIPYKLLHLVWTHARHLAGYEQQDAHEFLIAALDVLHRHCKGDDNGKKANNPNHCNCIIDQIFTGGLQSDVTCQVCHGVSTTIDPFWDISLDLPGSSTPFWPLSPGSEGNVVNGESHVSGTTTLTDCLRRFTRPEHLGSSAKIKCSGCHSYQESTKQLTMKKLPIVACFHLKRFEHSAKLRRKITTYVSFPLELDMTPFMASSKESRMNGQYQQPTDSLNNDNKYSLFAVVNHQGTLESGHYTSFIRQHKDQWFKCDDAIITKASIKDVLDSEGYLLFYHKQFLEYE
inactive: [1] -0.069 | silmitasertib -0.045 | [2] 0.001 | entospletinib 0.059
active: vorinostat -0.323

UXT isoform 2 (UniProt Q9UBK9)
inactive: [1] -0.003 | vorinostat 0.037 | silmitasertib -0.039 | [2] -0.025 | entospletinib 0.02

ZBTB33 (UniProt Q86T24)
Sequence of UniProt Q86T24 (Q86T24 whole entry, looked up): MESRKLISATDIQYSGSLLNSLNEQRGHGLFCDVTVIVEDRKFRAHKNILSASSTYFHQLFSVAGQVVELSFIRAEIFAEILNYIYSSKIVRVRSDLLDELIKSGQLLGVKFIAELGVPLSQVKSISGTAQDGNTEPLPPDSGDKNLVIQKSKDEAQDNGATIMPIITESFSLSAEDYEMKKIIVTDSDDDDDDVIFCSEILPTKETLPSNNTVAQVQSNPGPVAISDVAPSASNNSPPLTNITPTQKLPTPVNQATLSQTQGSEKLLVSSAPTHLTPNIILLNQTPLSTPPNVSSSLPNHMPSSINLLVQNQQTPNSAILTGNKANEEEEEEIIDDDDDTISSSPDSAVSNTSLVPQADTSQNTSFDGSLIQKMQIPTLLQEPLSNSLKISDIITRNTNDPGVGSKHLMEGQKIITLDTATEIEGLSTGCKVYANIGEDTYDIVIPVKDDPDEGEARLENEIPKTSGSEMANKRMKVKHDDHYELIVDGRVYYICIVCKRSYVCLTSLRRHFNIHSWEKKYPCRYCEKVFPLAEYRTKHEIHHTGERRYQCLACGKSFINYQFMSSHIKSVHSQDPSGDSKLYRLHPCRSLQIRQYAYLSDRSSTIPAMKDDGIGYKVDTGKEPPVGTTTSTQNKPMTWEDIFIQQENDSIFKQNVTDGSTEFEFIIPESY
inactive: [1] 0.061 | vorinostat 0.103 | silmitasertib -0.082 | [2] 0.009 | entospletinib -0.033

WRNIP1 (UniProt Q96S55)
Sequence of UniProt Q96S55 (Q96S55 whole entry, looked up): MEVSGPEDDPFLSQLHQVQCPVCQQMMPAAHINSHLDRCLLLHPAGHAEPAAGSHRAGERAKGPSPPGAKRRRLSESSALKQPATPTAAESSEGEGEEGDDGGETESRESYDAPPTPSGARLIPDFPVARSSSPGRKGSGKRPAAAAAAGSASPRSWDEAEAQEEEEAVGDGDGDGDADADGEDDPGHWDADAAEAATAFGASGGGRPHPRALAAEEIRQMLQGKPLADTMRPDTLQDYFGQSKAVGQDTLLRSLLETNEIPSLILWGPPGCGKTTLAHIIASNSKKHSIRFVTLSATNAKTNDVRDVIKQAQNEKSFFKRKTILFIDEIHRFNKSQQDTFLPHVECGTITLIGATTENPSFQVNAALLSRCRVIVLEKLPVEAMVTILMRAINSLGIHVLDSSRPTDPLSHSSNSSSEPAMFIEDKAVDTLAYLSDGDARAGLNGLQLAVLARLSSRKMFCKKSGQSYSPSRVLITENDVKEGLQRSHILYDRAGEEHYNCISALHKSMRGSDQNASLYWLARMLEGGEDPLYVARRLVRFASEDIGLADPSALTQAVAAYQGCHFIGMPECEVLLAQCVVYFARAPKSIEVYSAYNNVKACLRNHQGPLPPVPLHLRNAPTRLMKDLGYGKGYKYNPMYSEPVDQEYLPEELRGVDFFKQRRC
active: vorinostat -0.521
inactive: [1] -0.011 | silmitasertib 0 | [2] -0.046 | entospletinib -0.02

WDR77 (UniProt Q9BQA1)
Sequence of UniProt Q9BQA1 (Q9BQA1 whole entry, looked up): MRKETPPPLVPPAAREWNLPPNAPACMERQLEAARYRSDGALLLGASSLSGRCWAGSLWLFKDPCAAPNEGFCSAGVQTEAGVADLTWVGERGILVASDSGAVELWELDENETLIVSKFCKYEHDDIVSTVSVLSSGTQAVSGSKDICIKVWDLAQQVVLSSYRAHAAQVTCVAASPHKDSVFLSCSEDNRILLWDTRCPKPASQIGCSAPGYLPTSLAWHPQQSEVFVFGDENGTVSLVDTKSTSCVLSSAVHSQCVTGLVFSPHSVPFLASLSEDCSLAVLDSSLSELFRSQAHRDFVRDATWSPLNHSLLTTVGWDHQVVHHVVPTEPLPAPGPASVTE
inactive: [1] -0.052 | vorinostat -0.067 | silmitasertib 0.041 | [2] -0.01 | entospletinib 0.006

VANGL1 (UniProt Q8TAA9)
inactive: [1] -0.04 | vorinostat 0.085 | silmitasertib 0.159 | [2] -0.031 | entospletinib -0.009

VPS72 (UniProt Q15906)
inactive: [1] 0.11 | silmitasertib -0.018 | [2] -0.029 | entospletinib -0.014
active: vorinostat -0.401

ZBTB40 (UniProt Q9NUA8)
Sequence of UniProt Q9NUA8 (Q9NUA8 whole entry, looked up): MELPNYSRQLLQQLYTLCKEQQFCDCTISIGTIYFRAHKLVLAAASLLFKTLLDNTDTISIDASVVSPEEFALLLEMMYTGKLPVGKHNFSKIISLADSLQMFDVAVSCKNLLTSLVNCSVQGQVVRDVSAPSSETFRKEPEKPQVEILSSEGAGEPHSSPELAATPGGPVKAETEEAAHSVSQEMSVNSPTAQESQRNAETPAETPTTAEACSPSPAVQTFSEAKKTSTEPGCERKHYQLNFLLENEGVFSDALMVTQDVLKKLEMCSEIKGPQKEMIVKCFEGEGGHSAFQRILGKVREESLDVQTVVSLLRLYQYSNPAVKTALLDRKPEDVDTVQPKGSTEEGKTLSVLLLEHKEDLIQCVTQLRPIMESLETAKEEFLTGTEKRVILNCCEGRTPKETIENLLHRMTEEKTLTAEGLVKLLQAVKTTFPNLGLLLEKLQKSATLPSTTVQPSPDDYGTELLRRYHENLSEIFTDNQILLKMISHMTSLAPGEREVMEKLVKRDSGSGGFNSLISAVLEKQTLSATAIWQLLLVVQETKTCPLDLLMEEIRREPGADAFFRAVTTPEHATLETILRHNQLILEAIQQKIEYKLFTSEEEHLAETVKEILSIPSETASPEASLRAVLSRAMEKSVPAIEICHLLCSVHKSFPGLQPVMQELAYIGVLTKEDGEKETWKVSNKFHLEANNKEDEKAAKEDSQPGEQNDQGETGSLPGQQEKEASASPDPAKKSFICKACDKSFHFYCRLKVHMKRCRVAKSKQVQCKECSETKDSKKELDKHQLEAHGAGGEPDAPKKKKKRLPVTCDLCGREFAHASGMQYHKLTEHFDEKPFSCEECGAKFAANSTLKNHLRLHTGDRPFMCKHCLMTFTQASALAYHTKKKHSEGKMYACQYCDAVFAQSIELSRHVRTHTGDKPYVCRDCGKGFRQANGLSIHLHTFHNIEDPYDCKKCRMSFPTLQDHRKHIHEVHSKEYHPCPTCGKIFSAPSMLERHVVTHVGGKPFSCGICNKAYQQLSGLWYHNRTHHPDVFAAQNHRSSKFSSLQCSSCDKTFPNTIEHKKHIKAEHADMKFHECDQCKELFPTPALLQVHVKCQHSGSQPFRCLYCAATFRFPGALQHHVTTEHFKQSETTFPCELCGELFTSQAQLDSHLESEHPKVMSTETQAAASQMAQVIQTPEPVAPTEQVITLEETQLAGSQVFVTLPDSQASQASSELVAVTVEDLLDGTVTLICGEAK
inactive: [1] 0.073 | vorinostat -0.118 | silmitasertib 0.024 | [2] 0.036

XPOT (UniProt O43592)
Sequence of UniProt O43592 (O43592 whole entry, looked up): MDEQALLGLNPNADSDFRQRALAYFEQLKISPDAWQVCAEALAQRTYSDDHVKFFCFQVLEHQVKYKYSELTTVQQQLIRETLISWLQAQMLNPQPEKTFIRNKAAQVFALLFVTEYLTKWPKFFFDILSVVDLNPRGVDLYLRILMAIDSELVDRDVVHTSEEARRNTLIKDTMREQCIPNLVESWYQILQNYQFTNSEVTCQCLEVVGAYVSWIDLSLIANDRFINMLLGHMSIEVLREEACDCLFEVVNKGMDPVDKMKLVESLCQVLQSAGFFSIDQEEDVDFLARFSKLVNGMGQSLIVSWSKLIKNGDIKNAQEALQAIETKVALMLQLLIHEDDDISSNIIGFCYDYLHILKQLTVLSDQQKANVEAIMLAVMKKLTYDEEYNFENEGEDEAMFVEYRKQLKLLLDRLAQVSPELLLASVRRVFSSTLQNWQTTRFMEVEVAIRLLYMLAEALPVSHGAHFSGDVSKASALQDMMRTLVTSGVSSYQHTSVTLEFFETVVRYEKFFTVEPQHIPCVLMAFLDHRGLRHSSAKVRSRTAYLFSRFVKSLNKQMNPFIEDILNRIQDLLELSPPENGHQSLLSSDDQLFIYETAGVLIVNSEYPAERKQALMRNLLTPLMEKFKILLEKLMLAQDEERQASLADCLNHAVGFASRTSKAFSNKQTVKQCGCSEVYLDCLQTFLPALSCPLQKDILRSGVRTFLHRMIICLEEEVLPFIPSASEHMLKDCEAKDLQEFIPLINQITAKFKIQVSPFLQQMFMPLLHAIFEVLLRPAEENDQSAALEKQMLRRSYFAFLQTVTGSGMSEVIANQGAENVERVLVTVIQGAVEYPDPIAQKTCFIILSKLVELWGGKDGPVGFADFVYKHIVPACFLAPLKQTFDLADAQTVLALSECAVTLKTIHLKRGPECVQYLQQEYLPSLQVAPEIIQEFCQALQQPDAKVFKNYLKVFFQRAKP
active: vorinostat -0.656
inactive: [1] -0.012 | silmitasertib 0.035 | [2] 0.009 | entospletinib 0.037

ZMYM1 (UniProt Q5SVZ6)
inactive: [1] -0.014 | vorinostat -0.202 | silmitasertib 0.042 | [2] -0.004 | entospletinib 0.021

VCPIP1 (UniProt Q96JH7)
inactive: [1] 0.007 | silmitasertib 0.029 | [2] -0.021 | entospletinib 0.006
active: vorinostat 0.894

VAV3 isoform 4 (UniProt Q9UKW4)
inactive: [1] 0.128 | vorinostat -0.358 | silmitasertib 0.148 | [2] -0.115 | entospletinib 0.295

UNC13D (UniProt Q70J99)
inactive: [1] 0.022 | silmitasertib 0.002 | [2] -0.006 | entospletinib 0.026
active: vorinostat -0.211

UQCC2 (UniProt Q9BRT2)
inactive: [1] -0.019 | vorinostat 0.121 | silmitasertib -0.021 | [2] -0.06 | entospletinib -0.039
